Experimental data reported in PubChem BioAssay (EPA / NIEHS).
The source made the active and inactive calls. Rule for the calls: active = hit-call score of the fitted dose curve at least 0.9, where 1 is the maximum; inactive = score below 0.9.

Legend:
[1] = read-out: Human Leukocyte Antigen - DR isotype (HLADR), HLA-DRA (gene 3122); assay: BSK_BE3C_HLADR: BioMAP Diversity Plus: BE3C Assay for Human Leukocyte Antigen - DR isotype (HLADR) Biomarker Activity (AID 2283032); details: primary human bronchial epithelial cells; actives raise or lower the signal
Outline: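 Cell-surface HLA-DR ELISA readout at 24 h after dosing in the BE3C primary human lung bronchial epithelial system; gain or loss of signal against DMSO, with parallel sulforhodamine B staining of total protein for overt cytotoxicity.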

[2] = read-out: Vascular cell adhesion molecule 1 (VCAM1), VCAM1 (gene 7412); assay: BSK_4H_VCAM1: BioMAP Diversity Plus: 4H Assay for Vascular cell adhesion molecule 1 (VCAM1) Biomarker Activity (AID 2283033); details: primary human endothelial cells (HUVEC); actives raise or lower the signal;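 note: cell-surface VCAM-1 protein measured by ELISA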
Outline: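 VCAM-1 ELISA read 24 h after chemical dosing of HUVEC in the BioMAP 4H system, with gain or loss of signal fitted relative to DMSO. Parallel SRB staining (560 nm) checked overt cytotoxicity.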

[3] = read-out: Interferon-gamma inducible Protein 10 (IP10), CXCL10 (gene 3627); assay: BSK_BE3C_IP10: BioMAP Diversity Plus: BE3C Assay for Interferon-gamma inducible Protein 10 (IP10) Biomarker Activity (AID 2283034); details: primary human bronchial epithelial cells; actives raise or lower the signal
Outline: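 IP-10 quantified by ELISA in human primary bronchial epithelial cell cultures at 24 hours post-dosing. Gain or loss of signal fitted relative to DMSO; parallel SRB staining assessed overt cytotoxicity.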

[4] = read-out: Monokine induced gamma interferon (MIG), CXCL9 (gene 4283); assay: BSK_BE3C_MIG: BioMAP Diversity Plus: BE3C Assay for Monokine induced gamma interferon (MIG) Biomarker Activity (AID 2283035); details: primary human bronchial epithelial cells; actives raise or lower the signal
Outline: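 hu bronchial epithelial 1° cells, 24 h cpd; MIG by ELISA; bidirectional fit, DMSO = baseline.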

[5] = read-out: Plasminogen activator inhibitor-1 (PAI1), SERPINE1 (gene 5054); assay: BSK_BE3C_PAI1: BioMAP Diversity Plus: BE3C Assay for Plasminogen activator inhibitor-1 (PAI1) Biomarker Activity (AID 2283037); details: primary human bronchial epithelial cells; actives raise or lower the signal
Outline: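 PAI-1 was measured by ELISA in human primary bronchial epithelial cultures 24 h after chemical dosing, with cytotoxicity checked by SRB total-protein staining in parallel cultures. Activity was fitted in both directions relative to DMSO.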

[6] = read-out: Urokinase-type plasminogen activator receptor (uPAR), PLAUR (gene 5329); assay: BSK_BE3C_uPAR: BioMAP Diversity Plus: BE3C Assay for Urokinase-type plasminogen activator receptor (uPAR) Biomarker Activity (AID 2283039); details: primary human bronchial epithelial cells; actives raise or lower the signal;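 note: cells exposed to compound for one day before measurement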
Outline: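 uPAR levels were measured by ELISA after 24 h compound treatment of primary human bronchial epithelial cells, fitted in both directions relative to DMSO. Parallel SRB staining served as the cytotoxicity read-out.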

[7] = read-out: Interleukin-6 (IL6), IL6 (gene 3569); assay: BSK_CASM3C_IL6: BioMAP Diversity Plus: CASM3C Assay for Interleukin-6 (IL6) Biomarker Activity for (AID 2283040); details: primary human coronary artery smooth muscle cells; actives raise or lower the signal
[8] = read-out: Tissue plasminogen activator (tPA), PLAT (gene 5327); assay: BSK_BE3C_tPA: BioMAP Diversity Plus: BE3C Assay for Tissue plasminogen activator (tPA) Biomarker Activity (AID 2283041); details: primary human bronchial epithelial cells; actives raise or lower the signal;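 note: tPA level quantified by ELISA one day after compound addition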
Outline: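 tPA measured by ELISA 24 h after dosing human primary bronchial epithelial cells (BE3C system). Changes in either direction were fitted against DMSO. Parallel cultures were stained with SRB to flag overt cytotoxicity.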

[9] = read-out: Interleukin-8 (IL8), CXCL8 (gene 3576); assay: BSK_CASM3C_IL8: BioMAP Diversity Plus: CASM3C Assay for Interleukin-8 (IL8) Biomarker Activity (AID 2283042); details: primary human coronary artery smooth muscle cells; actives raise or lower the signal;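 note: IL-8 protein level quantified by ELISA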
[10] = read-out: Human Leukocyte Antigen - DR isotype (HLADR), HLA-DRA (gene 3122); assay: BSK_CASM3C_HLADR: BioMAP Diversity Plus: CASM3C Assay for Human Leukocyte Antigen - DR isotype (HLADR) Biomarker Activity (AID 2283043); details: primary human coronary artery smooth muscle cells; actives raise or lower the signal;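 note: cell-surface HLA-DR protein level quantified by ELISA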
[11] = read-out: Macrophage colony-stimulating factor (MCSF), CSF1 (gene 1435); assay: BSK_CASM3C_MCSF: BioMAP Diversity Plus: CASM3C Assay for Macrophage colony-stimulating factor (MCSF) Biomarker Activity (AID 2283044); details: primary human coronary artery smooth muscle cells; actives raise or lower the signal;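 note: M-CSF protein amount quantified by ELISA after 24 h exposure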
[12] = read-out: Low-density lipoprotein receptor (LDLR), LDLR (gene 3949); assay: BSK_CASM3C_LDLR: BioMAP Diversity Plus: CASM3C Assay for Low-density lipoprotein receptor (LDLR) Biomarker Activity (AID 2283045); details: primary human coronary artery smooth muscle cells; actives raise or lower the signal;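 note: LDLR protein level on the cell surface quantified by ELISA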
[13] = read-out: Monocyte Chemoattractant Protein-1 (MCP1), CCL2 (gene 6347); assay: BSK_CASM3C_MCP1: BioMAP Diversity Plus: CASM3C Assay for Monocyte Chemoattractant Protein-1 (MCP1) Biomarker Activity (AID 2283046); details: primary human coronary artery smooth muscle cells; actives raise or lower the signal;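 note: MCP-1 level quantified by ELISA 24 h after dosing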
[14] = BSK_CASM3C_Proliferation: Cell Proliferation Assessment in the BioMAP Diversity Plus: CASM3C Assay (AID 2283047); details: primary human coronary artery smooth muscle cells;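 note: sulforhodamine B total protein stain as relative cell number at 560 nm; sub-confluent cells exposed 48 h before staining; fitted both ways against DMSO so gain or loss of cell number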
[15] = read-out: Monokine induced gamma interferon (MIG), CXCL9 (gene 4283); assay: BSK_CASM3C_MIG: BioMAP Diversity Plus: CASM3C Assay for Monokine induced gamma interferon (MIG) Biomarker Activity (AID 2283048); details: primary human coronary artery smooth muscle cells; actives raise or lower the signal
[16] = read-out: serum amyloid A (SAA), SAA1 (gene 6288); assay: BSK_CASM3C_SAA: BioMAP Diversity Plus: CASM3C Assay for serum amyloid A (SAA) Biomarker Activity (AID 2283049); details: primary human coronary artery smooth muscle cells; actives raise or lower the signal;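 note: SAA protein level quantified by ELISA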
[17] = BSK_CASM3C_SRB: Viability Assessment in the BioMAP Diversity Plus: CASM3C Assay (AID 2283050); details: primary human coronary artery smooth muscle cells
[18] = read-out: Thrombomodulin, THBD (gene 7056); assay: BSK_CASM3C_Thrombomodulin: BioMAP Diversity Plus: CASM3C Assay for Thrombomodulin Biomarker Activity (AID 2283051); details: primary human coronary artery smooth muscle cells; actives raise or lower the signal;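 note: thrombomodulin protein level measured by ELISA 24 h after dosing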
[19] = read-out: Transforming growth factor beta 1 (TGFb1), TGFB1 (gene 7040); assay: BSK_BE3C_TGFb1: BioMAP Diversity Plus: BE3C Assay for Transforming growth factor beta 1 (TGFb1) Biomarker Activity (AID 2283036;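 note: TGF-b1 protein level measured by ELISA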); details: primary human bronchial epithelial cells; actives raise or lower the signal
Outline: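 ELISA readout of TGF-b1 from human lung bronchial epithelial primary cells, taken 24 h post-treatment. Gain or loss of signal fitted relative to DMSO baseline, with parallel SRB staining for overt cytotoxicity.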

[20] = read-out: urokinase plasminogen activator (uPA), PLAU (gene 5328); assay: BSK_BE3C_uPA: BioMAP Diversity Plus: BE3C Assay for urokinase plasminogen activator (uPA) Biomarker Activity (AID 2283038); details: primary human bronchial epithelial cells; actives raise or lower the signal;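 note: uPA protein level quantified by ELISA in cell cultures; uPA read one day after compound addition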
Outline: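 Human primary bronchial epithelial cells were exposed to chemical for 24 h, then uPA levels were measured by ELISA. Responses were fitted bidirectionally against DMSO as negative control and baseline. Parallel SRB staining of total protein gauged overt cytotoxicity.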

Measured: outcome

FC(F)=C(F)C(F)(F)C(F)(F)C(F)(F)C(F)(F)C(F)(F)C(F)(F)F
not listed: [19] | [20]
inactive: all other assays above

CCCc1ccccc1
not listed: [20]
inactive: all other assays above

NCC(F)(F)C(F)(F)C(F)(F)C(F)(F)F
not listed: [19]
inactive: all other assays above

CCCCCCCCN(C)C
not listed: [20]
inactive: all other assays above

OC[C@H]1O[C@@](CO)(O[C@H]2O[C@H](CO)[C@@H](O)[C@H](O)[C@H]2O)[C@@H](O)[C@@H]1O
not listed: [20]
inactive: all other assays above

C[Si](C)(C)C(F)(F)C(F)(F)C(F)(F)F
not listed: [19] | [20]
inactive: all other assays above

COS(C)(=O)=O
not listed: [20]
inactive: all other assays above
